GALK inh: inhibitors of human galactokinase; P51570; Purified GALK, Kinase-Glo residual ATP luminescence; Potency, µM (doses to about 57.5 µM), hits mostly inhibitors; 0.007% of 270,000 active; active = well fitted curve in the direction sought with a large enough effect; inconclusive = small, poorly fitted or top-dose-only effect, or another doubt; inactive = no such curve, though single readings can be large; an effect the other way counts as inactive or inconclusive
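Human GALK (5 nM) with 35 uM ATP and 100 uM galactose in 20 mM HEPES pH 8.0, 5 mM MgCl2, 60 mM NaCl, 1 mM DTT, 0.01% BSA. After 1 h at room temperature, leftover ATP was read by Kinase-Glo Plus luminescence.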
TrxR1 inh: blocks rat thioredoxin reductase 1; 1% of 390,000 active; O89049; Potency, µM (doses to about 114 µM), actives largely listed as inhibitors; recombinant rTrxR1, NADPH fluorescence consumption, selenite substrate; active = well fitted curve in the direction sought with a large enough effect; inconclusive = small, poorly fitted or top-dose-only effect, or another doubt; inactive = no such curve, though single readings can be large; an effect the other way counts as inactive or inconclusive; also: nearly all actives have a fitted effect of over 65% in size
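Rat TrxR1 (90 nM in the dispensed reagent) was pre-reduced with 400 uM NADPH for 5 min at room temperature, then incubated with compound for 15 min. After 400 uM selenite was added, NADPH fluorescence (Ex 340/Em 450 nm) was followed for 8 min.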
Giardia killer: kills Giardia lamblia. 0.15% of 340,000 active. Giardia lamblia trophozoite viability. activity change, % at 7.66 µM, hits read low; in the data active = activity change below about -80%; inconclusive = between about -30% and that limit;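 also: parasites exposed to compound for two days anaerobically before the ATP read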
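Anaerobic 48 hrs incubation at 37 deg C of 100 trophozoites/well with test compounds; ATPLite 1-Step luminescence, 15-30 min RT, reports cellular ATP as viability.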
PI4K2A inh: inhibitors of human PI4K2A; 0.13% of 420,000 active; purified PI4K2A, ADP-Glo luminescence, 1 h; stronger effect = lower value; Q9BTU6; activity change, negative = inhibition, % at 76.9 µM; in the data active = activity change below about -50%; inconclusive = mostly about -30% to -49%
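ADP-Glo luminescence measured ADP generated by PI4K2A enzyme (4 ug/mL before mixing) with 1.2 mM PI substrate (pre-mix) and 300 microM ATP (pre-mix). Tris pH7.5 buffer with MgCl2, Triton X-100; 1 h reaction at ambient temperature.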
TrxR1 substrate: substrates of rat thioredoxin reductase 1; O89049; purified TrxR1 substrate turnover, NADPH consumption readout; Potency, µM (doses to about 114 µM); 0.01% of 390,000 active; AID 588456; active = well fitted curve in the direction sought with a large enough effect; inconclusive = small, poorly fitted or top-dose-only effect, or another doubt; inactive = no such curve, though single readings can be large; an effect the other way counts as inactive or inconclusive; also: nearly all actives have a fitted effect of over 50% in size
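Rat TrxR1, dispensed at 90 nM, was prereduced with 400 uM NADPH (final) for 5 min at ~22 deg C, then incubated with compound 15 min before 400 uM selenite. A first-read NADPH fluorescence drop versus no-compound background flagged substrates.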
Coupling enz: counter-screen for Giardia aldolase inhibitors: coupling enzyme system; coupling enzyme system counterscreen, AmpLite Red fluorescence; activity change, negative = inhibition, % at 58.2 µM, hits read low; 0.67% of 290,000 active; AID 2472; in the data active = activity change below about -30%
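Coupling enzymes only (glyceraldehyde-3-phosphate) + compound, at 57.5 uM final, 10 min RT; add substrate/coupling/AmpLite Red mix, 20 min RT; fluorescence ex 525/em 598 nm. Actives flag coupling-system interference.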
CASP1 redox cat: inhibits human caspase-1 in catalase buffer, redox counter-screen. shares compounds with Coupling enz. caspase-1 Ac-WEHD-AFC fluorescence rate, catalase buffer. Potency, µM (highest dose often 57.5 µM), hits mostly inhibitors. 30 tested, under 10 active
CASP1 inh CRC: blocks human caspase-1 activity in concentration-response; purified caspase-1, fluorogenic substrate cleavage; shares compounds with Coupling enz; 20% of 60 active; AID 896; Potency, µM (top dose mostly 57.5 µM), hits mostly inhibitors
CASP7 inh CRC: confirmation of allosteric or competitive inhibitors of human caspase-7. Potency, µM (highest dose often 57.5 µM), hits mostly inhibitors. AID 897. 60 tested, under 10 active. shares compounds with Coupling enz. recombinant caspase-7, fluorogenic substrate cleavage; active = well fitted inhibition curve with a large enough effect in the main read-out, with a control signal flat, not every such curve was filed as active; inconclusive = small, poorly fitted or top-dose-only effect, or a change in a side signal; inactive = no such curve, though single readings can be large or run the other way
CASP7 redox cys: counter-screen for redox active caspase-7 inhibitors: cysteine buffer; shares compounds with Coupling enz; caspase-7 enzyme with cysteine, fluorogenic substrate, redox counterscreen; Potency, µM (series often up to 57.5 µM), usual class: inhibitors; 60 tested, under 10 active
Casp7 catalase: counter-screen for redox active caspase-7 inhibitors: catalase buffer | shares compounds with Coupling enz | Caspase-7 Ac-DEVD-AFC fluorescence rate, catalase buffer | Potency, µM (series often up to 57.5 µM), usual class: inhibitors | 30 tested, under 10 active | AID 909
Casp1 cysteine: caspase-1 inhibition with cysteine present; shares compounds with Coupling enz; recombinant caspase-1, fluorogenic substrate, cysteine buffer; Potency, µM (doses to about 57.5 µM), most hits filed as inhibitors; 60 tested, under 10 active
A number is an active result; - = inactive; ? = inconclusive; . = no result given; [ ] = another dose, or the depositor's remark. Most compounds without a hit are left out; they make up all but 1.5% or so of the library. Unless noted, calls follow the shape of the dose curve; as a rule, active = well fitted inhibition curve with a large enough effect in the main read-out, with a control signal flat; inconclusive = small, poorly fitted or top-dose-only effect, or a change in a side signal; inactive = no such curve, though single readings can be large or run the other way.

SMILES | GALK inh | TrxR1 inh | Giardia killer | PI4K2A inh | TrxR1 substrate | Coupling enz | others
CCCCCC(=O)Nc1cccc(C2=NOC3(C2)C[C@H](C(N)=O)N(C(=O)COc2ccc(Cl)cc2)C3)c1 (some centres undefined) | - | - | ? | - | - | -
CC1=C(C(=O)Nc2cc(-c3cccc(F)c3)[nH]n2)C2(CCCCC2)OC1=O | - | - | - | - | - | - | CASP1 redox cat=-;CASP1 inh CRC=-;CASP7 inh CRC=-;CASP7 redox cys=-;Casp7 catalase=-;Casp1 cysteine=-
CCOC(=O)c1c(C)[nH]c(C)c1S(=O)(=O)NCC(=O)Nc1ccc(C)c(N(C)C)c1 | . | - | . | - | - | .
Cc1ccc(N2C(=O)[C@@H]3[C@H](C2=O)C2c4ccccc4C=CN2[C@@H]3C(=O)c2ccco2)c(C)c1 (some centres undefined) | - | 14µM | - | ? | - | -42 | CASP1 redox cat=32µM;CASP1 inh CRC=25µM;CASP7 inh CRC=?;CASP7 redox cys=-;Casp7 catalase=-;Casp1 cysteine=-
CC(C)c1ccc(/C=C2\C=Cc3ccccc32)cc1 | . | ? | . | . | - | .
CC1(OC(=O)CCc2ccccc2)C(=O)C=C2C=C(c3ccc(C#N)cc3)N(CC3CC3)C=C2C1=O (centres undefined) | - | ? | - | - | - | -
COc1cc(N[C@@H](C)CCCN)c2ncccc2c1 | . | . | . | . | . | -33 | CASP1 inh CRC=-;CASP7 inh CRC=-;CASP7 redox cys=-;Casp1 cysteine=-
Cc1ccsc1C=Nc1ccc(O)cc1 | - | 56µM | - | -59 | ? | -50 | CASP1 redox cat=-;CASP1 inh CRC=-;CASP7 inh CRC=-;CASP7 redox cys=-;Casp7 catalase=-;Casp1 cysteine=-
O=C1Cc2ccccc2C(=O)N1CCc1ccccc1 | - | - | - | ? | - | -47 | CASP1 inh CRC=6.3µM;CASP7 inh CRC=10µM;CASP7 redox cys=-;Casp1 cysteine=-
COc1ccc2c(c1)C(=O)N(c1ccccc1OC)C(=O)C2 | - | - | - | - | - | - | CASP1 redox cat=?;CASP1 inh CRC=?;CASP7 inh CRC=-;CASP7 redox cys=-;Casp7 catalase=-;Casp1 cysteine=?
COC(=O)Cc1c(C)c2cc3c(c(C)c2oc1=O)OCN(CCc1ccc(OC)cc1)C3 | . | 79µM | . | - | - | .
O=c1c([N+](=O)[O-])cccn1Cc1ccccc1Cl | - | ? | ? | - | - | -
COc1ccc(Br)cc1CNc1ccc(O)cc1 | - | ? | - | -50 | - | -63 | CASP1 redox cat=-;CASP1 inh CRC=-;CASP7 inh CRC=-;CASP7 redox cys=-;Casp7 catalase=-;Casp1 cysteine=-
O=C(NCc1ccco1)[C@@H]1CCCN1C(=O)c1cccs1 | - | 79.4µM | - | - | - | -
Cc1nn(-c2ccccn2)c2c1-c1nc(N)sc1CC2 | . | ? | . | . | - | .
CC12C=C(/C=C/c3ccc(Br)cc3)C(C)(C1)C(c1ccc(Br)cc1)CC2=O (centres undefined) | . | . | . | . | . | -
COc1ccc(/C=N/Nc2nncn2N)cc1Br | - | - | - | -54 | - | -
Cc1ccccc1C(=O)N1CC/C(=N\OS(=O)(=O)O)c2ccc(Cl)cc21 | . | . | . | - | . | .
O=C(NN=Cc1cccc([N+](=O)[O-])c1)c1cccc2ccccc12 | . | -[11.4 µM] | - | - | - | .
CCc1ccc(CNc2ccc(O)cc2)cc1 | - | ? | - | ? | - | -58 | CASP1 inh CRC=-;CASP7 inh CRC=-;CASP7 redox cys=-;Casp1 cysteine=-
C=C(C1=CCN(S(=O)C(C)(C)C)[C@H]1CCO)c1ccccc1 (some centres undefined) | . | ? | - | - | - | .
Cc1cccc(NC(c2ccccc2C)c2ccc3ccc(C)nc3c2O)n1 (centres undefined) | . | ? | . | - | - | .
COc1cc2c(Cc3c4c5c(cc(OC)c(OC)c5c5c(OC)c(OC)ccc35)CCN4C)c3c4c(cc(OC)c(OC)c4c2cc1OC)CCN3C | . | . | . | . | . | -33 | CASP1 inh CRC=?;CASP7 inh CRC=-;CASP7 redox cys=-;Casp1 cysteine=?
CCOC(=O)c1c(-c2ccco2)csc1NC(=O)CSc1nnc(N)s1 | - | ? | - | ? | - | .
O=C(CCS(=O)(=O)c1nc(-c2cccs2)cc(C(F)(F)F)n1)Nc1cccc(O)c1 | . | 18µM | . | - | -[2.29 µM] | .
CC(C)c1cc[n+](-c2nc([O-])sc2C=O)cc1 | - | - | - | - | - | -40.2
CS(=O)(=O)Nc1ccc(-c2nc3ccccc3s2)cc1 | . | 79µM | . | - | - | .
CNc1ccc(/C=C/c2ccnc3ccccc23)cc1 | . | - | . | . | - | .
CCOc1cc(C2Nc3ccccc3C(=O)N2c2ccccc2)ccc1O (centres undefined) | - | - | - | - | - | -

High-throughput results deposited in PubChem BioAssay by National Center for Advancing Translational Sciences (NCATS).
